Assay outcomes (PubChem)
PINK1 modulator = modulators of PINK1 expression. actives 0.2% (n = 410,000). PINK1 immunofluorescence, high-content cytometry, 24 h. Potency, µM (series often up to 76.6 µM), for the others: at the highest dose activation (PINK1 increase), usual class: activators; active = well fitted activation curve with a large enough effect; inconclusive = small, poorly fitted or top-dose-only effect; cell line not stated here; note: % of control where 0% means no effect; nearly all actives have a fitted effect of over 65% in size
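Cells are seeded, rested 12 hours, then given compound at five concentrations or DMSO for 24 hours. After fixation, blocking and antibody staining, PINK1 amount and mitochondrial localization are scored; CCCP serves as control.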
ClpP mod = qHTS Assay for Activators of ClpP. ATP-dependent Clp protease proteolytic subunit (Bacillus subtilis (strain 168)), P80244. purified B. subtilis ClpP, FRET peptide cleavage, 20 min. Potency, µM (top dose mostly 57.5 µM), without a hit: at the highest dose activity change, negative = active. actives 1.9% (n = 340,000). AID 651965, 2013; active = well fitted falling curve with a large enough effect; inconclusive = small, poorly fitted or top-dose-only effect; inactive = no such curve, though single readings can be large or run the other way; note: the source files actives as falling curves though it sought activators and does not explain the sign; nearly all actives have a fitted effect of over 65% in size
Target sequence (P80244 whole entry, looked up): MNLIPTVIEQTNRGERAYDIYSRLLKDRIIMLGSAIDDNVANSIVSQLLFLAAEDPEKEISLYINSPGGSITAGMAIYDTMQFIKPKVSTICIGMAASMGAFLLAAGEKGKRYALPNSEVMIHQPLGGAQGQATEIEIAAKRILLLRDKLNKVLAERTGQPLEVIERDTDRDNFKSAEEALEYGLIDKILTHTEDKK
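Buffer: 100 mM Tris/HCl pH8, 100 mM KCl, 0.05% low protease BSA, 2.5% glycerol, 0.01% Tween-20. ClpP 10 microg/mL final; 20 min RT; delta FRET normalized to ADEP and DMSO controls.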
Sfp PPTase inh = Sfp phosphopantetheinyl transferase inhibition | Q9F4F7 | Biochemical Sfp PPTase activity, qHTS | Potency, µM, for the others: largest response in the series, negative = inhibition, hits mostly inhibitors | actives 3.5% (n = 310,000) | AID 1490;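 note: the enzyme is Sfp with the accession as filed and its product quenches rhodamine fluorescence; 0% = enzyme reaction without inhibitor and -100% = no enzyme wells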
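Buffer: 50 mM Hepes-Na pH 7.6, 10 mM MgCl2, 0.01% Nonidet P-40, 0.01% BSA. Enzyme 15 nM, pre-exposed to compound 15 min; substrates then added and fluorescence change tracked over 30 min.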
Epigenetic reg = derepresses silenced GFP reporter in murine cells; murine LDR cells, GFP reporter derepression, 30 h; Potency, µM (doses to about 53.9 µM), without a hit: at the highest dose GFP activation, usual class: activators; actives 0.2% (n = 280,000); AID 1865; note: % of control where 0% means no effect; nearly all actives have a fitted effect of over 60% in size
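Derepression of a silenced CMV-GFP reporter in murine LDR cells is scored by enumerating GFP-positive cells with a laser-scanning microplate cytometer after 30 hours of treatment at 37 C.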
VP16 counter = Gal4-VP16 reporter inhibition counter-screen; Drosophila S2 Gal4-VP16 UAS-luciferase, luminescence, 20 h; actives 3.5% (n = 310,000); AID 2546; Potency, µM (highest dose often 53.6 µM), for the others: at the top dose activity, negative = inhibition, most hits filed as inhibitors;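 note: Gal4-VP16 expression switched on by copper sulfate through the metallothionein promoter; % is set by controls: 0 for no effect and ±100 for the full control effect; nearly all actives have a fitted effect of over 50% in size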
RORgamma inh = blocks mouse ROR gamma transcriptional activity; P51450; Drosophila S2 Gal4-RORgamma UAS-luciferase reporter, 20 h; Potency, µM (titrated, usually from 53.6 µM), for inactives: top-dose activity change, negative = inhibition, most hits filed as inhibitors; actives 5.4% (n = 310,000); AID 2551; note: % is set by controls: 0 for no effect and ±100 for the full control effect; nearly all actives have a fitted effect of over 60% in size
Target sequence (P51450 whole entry, looked up, the tested form may be a part): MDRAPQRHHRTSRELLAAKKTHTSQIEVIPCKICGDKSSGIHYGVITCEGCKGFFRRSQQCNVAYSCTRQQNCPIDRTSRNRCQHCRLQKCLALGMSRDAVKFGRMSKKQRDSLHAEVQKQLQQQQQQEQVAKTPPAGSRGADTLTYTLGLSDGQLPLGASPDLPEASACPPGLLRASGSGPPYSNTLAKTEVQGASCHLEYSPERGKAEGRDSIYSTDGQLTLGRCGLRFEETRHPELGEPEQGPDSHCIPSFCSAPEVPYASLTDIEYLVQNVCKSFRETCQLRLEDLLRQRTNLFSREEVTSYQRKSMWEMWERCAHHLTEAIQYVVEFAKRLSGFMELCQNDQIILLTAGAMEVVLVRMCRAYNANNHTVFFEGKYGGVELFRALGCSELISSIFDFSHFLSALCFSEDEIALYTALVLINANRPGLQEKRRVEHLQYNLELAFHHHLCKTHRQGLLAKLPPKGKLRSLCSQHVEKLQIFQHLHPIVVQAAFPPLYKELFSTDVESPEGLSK
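Using a luciferase readout, inhibitors were identified by reduced reporter activity in Drosophila cells coexpressing a copper-inducible Gal4–ROR gamma fusion and UAS-driven Photinus luciferase, incubated 20 hr after 700 uM copper sulfate.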
Active calls of the source: *; ? = inconclusive; nt = no result shown; ! = a repeat was not active; [ ] = another dose, or the depositor's remark. Rows were chosen to be rich in hits. Some 8.1% of all compounds tested hit in one or more screens of this group. Unless noted, calls come from the whole dose curve; as a rule, active = well fitted curve in the direction sought with a large enough effect; inconclusive = small, poorly fitted or top-dose-only effect, or another doubt; inactive = no such curve, though single readings can be large; an effect the other way counts as inactive or inconclusive. Potency is the fitted concentration of half-maximal effect.

SMILES	PINK1 modulator	ClpP mod	Sfp PPTase inh	Epigenetic reg	VP16 counter	RORgamma inh
Cc1ccc(S(=O)(=O)CNC(=S)c2cccc(C)c2)cc1	7%[38.3 µM]	1%	3%	4%	?	13µM*
COC(=O)c1ccccc1NC(=S)NC(=O)COc1ccccc1	2%	-1%	-10%	-1%	11µM*	5.6µM*
CC(C)(C)c1ccc(C(=O)Nc2ccc(C=C(C#N)C#N)cc2)cc1	3%	1%	-12%	?	5.6µM*	5µM*
COCC(C)n1c(SCc2nc3ccccc3c(=O)[nH]2)nc2ccccc2c1=O (stereo not drawn)	2%	20µM*	-7%	0%	1%	-9%
Cc1ccc(-c2nnn(CC(=O)NCC3CC3)n2)o1	1%	-1%	6%	0%	0%	-2%
CN(/N=C/c1ccc(O)cc1O)c1ncc(C(F)(F)F)cc1Cl	12%	-1%	24%	-1%	-11%	7.9µM*
COCCCCOc1cc2nc(N3CCCN(C)CC3)nc(NC3CCN(C)CC3)c2cc1OC	0%	5%	nt	nt	nt	nt
CC(=O)c1ccc(NC(=O)CCCN2C(=O)/C(=C/C(C)=C/c3ccccc3)SC2=S)cc1	22µM*	1%	12%	1%	?	11µM*
COc1ccccc1-c1c(C)oc2c(CN3CCOCC3)c(O)ccc2c1=O	-3%	3%	7%	nt	1%	-1%
O=C(NC(=S)Nc1ccc(-c2ccc(CO)o2)cc1)c1cccs1	1%	nt	8.9µM*	-6%	-20%	?
COc1cc(/C=C/c2cc(C(=O)O)c3ccccc3n2)cc(OC)c1O	2%	nt	-14%	2%	?	-39%
C=C(/C=C/c1ccc(N(C)C)cc1)c1nc2ccccc2s1	10µM*	0%	nt	nt	nt	nt
COc1cccc(/C=N/NC(=O)CNC(=O)c2ccncc2)c1O	3%	-2%	19%	nt	?	16µM*
CCCCOC(=O)c1ccc(NC(=S)NC(=O)c2ccco2)cc1	13%	0%	-16%	nt	?	11µM*
CC(=O)n1cc(/C=N/NC(N)=S)c2ccccc21	0%	nt	-17%	-3%	?	4.5µM*
Cc1[nH]c2ccccc2c1/C=C/c1nc2ccccc2c(=O)n1-c1cccc([N+](=O)[O-])c1	5%	-13%	3%	18%	?	-26%[10 µM]
O=C(C1CCOC1)N1CCOc2ccc(CN3CCC(Oc4cccnc4)CC3)cc2C1 (stereo not drawn)	1%	nt	nt	nt	nt	nt
COc1ccc(Br)cc1/C(C)=N/NC1=NCCN1	2%	2%	-7%	1%	13µM*	?
Cc1ccc(S(=O)(=O)Nc2ccccc2C=NNC(=O)c2ccncc2)cc1	8%	0%	nt	nt	nt	nt
COc1ccc(N2CCN(C(c3ccc(C)cc3)c3nnnn3C(C)(C)C)CC2)cc1 (stereo not drawn)	0%	-2%	nt	nt	nt	nt
COc1ccc(N2CC(NC(=O)C(c3ccccc3)c3ccccc3)CC2=O)cc1 (stereo not drawn)	0%	2%	nt	0%	nt	nt
CC(NC(=S)Nc1c(Cl)cccc1OC(F)F)C(C)(C)C (stereo not drawn)	3%	1%	21%	-1%	11µM*	13µM*
NC(=O)c1cnn2c(C(F)(F)F)cc(-c3ccccc3)nc12	-3%	-7%	10%	0%	-5%	0%
CCOc1ccccc1NC(=O)CSc1nc2cc(OC)c(OC)cc2c2nc(CCn3c(C)nc4ccccc43)nn12	16%	5%	nt	5%	nt	nt
CCn1cc(/C=C(\NC(=O)c2ccc(C)cc2)C(=O)NCCCn2ccnc2)c2ccccc21	-5%	-4%	nt	-2%	nt	nt
SMILES	PINK1 modulator	ClpP mod	Sfp PPTase inh	Epigenetic reg	VP16 counter	RORgamma inh
CCOC(=O)Nc1nnc(-c2ccc(OC)cc2)s1	-5%[38.3 µM]	13µM*	20%	1%	10%	1%
COc1ccc(/C=N/NC(=O)c2nn(-c3ccccc3)c(=O)c3c(N)scc23)cc1	0%	3%	7.1µM*	0%	-13%	?
CCN(CC)c1nc(N(CC)CC)[nH]c(=O)n1	-2%	5%	nt	nt	nt	nt
CCCn1nc([N+](=O)[O-])c(C(C#N)c2nc3ccccc3o2)c(Cl)c1=O (stereo not drawn)	?	-6%	-17%	0%	?	-26%
CCN(c1ccccc1)S(=O)(=O)c1ccc2[nH]cc(C(=O)N3CCOCC3)c(=O)c2c1	-1%	32µM*	13%	-2%	5%	-27%
COc1cc(NC(=S)NCc2cccnc2)c(OC)cc1Cl	-1%	nt	17%	0%	-6%	-11%
COc1cc(/C=N/NC(=O)c2cccc([N+](=O)[O-])c2)cc(OC)c1O	2%	0%	-13%	-1%	8%	-18%
Cc1cccc(CNC(=O)c2ccc(Cn3c(=O)c4cccn4c4cccnc43)cc2)c1	0%	5%	nt	18µM*	nt	nt
CC(/C=N/N1CCN(c2ccc(C)cc2)CC1)=C\c1ccccc1	1%	1%	14%	0%	3%	-18%
CC(=O)n1cc(C=O)c2ccccc21	2%	-1%	nt	nt	nt	nt
CC(C)(C)c1ccc(C2=CSC3=NCCN23)cc1	-1%	nt	19%	nt	-17%	10µM*
O=C(c1ccc2nc(-c3ccco3)c(-c3ccco3)nc2c1)N1CCN(c2ccccc2)CC1	15%[38.3 µM]	-2%	?	-1%	19%	7%
CCc1cccc(NC(=O)Cn2c(=O)n(-c3cccc(Cl)c3)c(=O)c3c2c2cc(C)ccc2n3C)c1	1%	-16%	nt	1%	nt	nt
CCOc1cc(CNCc2ccccc2)ccc1OCc1ccc(Cl)cc1	-2%	nt	-27%	nt	-27%	?
O=S(=O)(Nc1ccc2nc(C(F)(F)F)[nH]c2c1)c1ccccc1	nt	-1%	10%	-2%	-12%	?
Cc1ncc2c(c1CNC(=O)c1ccc3c(c1)OCO3)CCN(C(=O)c1noc3c1CCCC3)C2	0%	nt	nt	nt	nt	nt
O=C(NC1CCCCCC1)C(=S)N1CCCC1	0%	nt	15%	-1%	-1%	9%
COc1cc2c(Cc3c4c5c(cc(OC)c(OC)c5c5c(OC)c(OC)ccc35)CCN4C)c3c4c(cc(OC)c(OC)c4c2cc1OC)CCN3C	nt	nt	-27%	-3%	4%	-1%
CC(=O)c1c(O)c(C)c(-c2ccccc2)n(-c2ccccc2)c1=O	1%	22µM*	7%	0%	-10%	-14%
O=C(CCSc1nc(-c2ccc3c(c2)OCO3)cc(C(F)(F)F)n1)NCc1ccccc1	2%	-3%	4%	0%	1%	17%
COc1cccc(C2C(C(=O)Nc3cccnc3)=C(C)Nc3nc(SCc4ccccc4)nn32)c1 (stereo not drawn)	2%	40%	nt	-1%	nt	nt
Cc1cnc(-n2ncc(C(=O)N(C)CC3COCCO3)c2C2CC2)nc1-c1cccs1 (stereo not drawn)	0%	nt	nt	nt	nt	nt
Cc1cccc(C)c1NC(=O)COn1nnc2ccc(C(F)(F)F)cc21	1%	nt	31%	-4%	3%	-10%
CCOc1ccc(C(=S)NC2CCCCC2)cc1OC	1%[38.3 µM]	-2%	45µM*	-3%	-10%	-33%
